Laboratory results as given in PubChem BioAssay (Tox21).
Inconclusive results are not listed. Where a call stands in place of a potency, no number is given. Calls of active or inactive are those of the source. Calls follow the shape of the full dose curve.

Target: Beta-2 adrenergic receptor (Homo sapiens) (UniProt P07550)
Assay: Adrenergic beta2 receptor (ADRB2) small molecule agonists, cell-based qHTS assay (AID 1963593);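 also: CHO cells stably overexpressing human ADRB2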
In short: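 CHO cells stably over-expressing ADRB2 were plated overnight at 37C, then dosed with compounds plus a stimulation mix containing 100uM IBMX and 25uM Ro-20-1724 for 0.5hr at room temperature. cAMP was measured by HTRF competition, 1hr.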

Beta-2 adrenergic receptor (Homo sapiens), sequence (P07550 whole entry, looked up): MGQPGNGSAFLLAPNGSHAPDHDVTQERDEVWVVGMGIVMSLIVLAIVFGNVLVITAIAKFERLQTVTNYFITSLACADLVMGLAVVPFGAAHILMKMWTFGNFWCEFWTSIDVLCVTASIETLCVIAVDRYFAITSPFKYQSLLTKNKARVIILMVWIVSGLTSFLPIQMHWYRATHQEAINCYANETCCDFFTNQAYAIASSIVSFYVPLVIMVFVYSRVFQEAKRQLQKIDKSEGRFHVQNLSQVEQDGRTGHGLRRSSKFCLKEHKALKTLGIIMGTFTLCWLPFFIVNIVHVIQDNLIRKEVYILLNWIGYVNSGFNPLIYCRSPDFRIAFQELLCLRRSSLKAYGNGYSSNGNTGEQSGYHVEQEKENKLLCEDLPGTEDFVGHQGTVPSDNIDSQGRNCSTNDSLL

Structure (SMILES) | Potency
O=c1[nH]oc2c1CCNC2 | inactive
O=C(N/N=C/c1ccc([N+](=O)[O-])o1)c1cc([N+](=O)[O-])cc([N+](=O)[O-])c1O | inactive
N#CSCc1ccccc1 | inactive
CC(Cl)(Cl)[N+](=O)[O-] | inactive
CC(=O)CCc1ccc2c(c1)OCO2 | inactive
Cn1cc(C2=C(c3cn(C4CCN(Cc5ccccn5)CC4)c4ccccc34)C(=O)NC2=O)c2ccccc21 | inactive
FC(F)OC(F)(F)C(F)Cl (centres undefined) | inactive
Oc1cccc(-c2ccccc2)c1 | inactive
OC(c1ccc(F)cc1)(c1cncnc1)c1ccccc1Cl (centres undefined) | inactive
O=C(CBr)Nc1ccc(Cl)cc1C(=O)c1ccccc1F | inactive
NC1CCC(CC2CCC(N)CC2)CC1 (centres undefined) | inactive
O=C(O)CCCCCCNC1c2ccccc2CCc2ccccc21 | inactive
CCOC(=O)NC(=S)Nc1ccccc1NC(=S)NC(=O)OCC | inactive
CCOC(=O)NC(C)(C)Cc1ccc(Cl)cc1 | inactive
Cc1cccc2sc3nncn3c12 | inactive
CC(Cc1ccccc1)NCCn1cnc2c1c(=O)n(C)c(=O)n2C (centres undefined) | inactive
CC(C)CCCCCCCOC(=O)c1ccccc1C(=O)OCCCCCCCC(C)C | inactive
CC(=O)[C@H]1CC[C@H]2[C@@H]3CC[C@H]4C[C@H](O)CC[C@]4(C)[C@H]3C(=O)C[C@]12C | inactive
Nc1ccc(Cl)cc1C(=O)c1ccccc1F | inactive
CNP(=O)(OC)Oc1ccc(C(C)(C)C)cc1Cl (centres undefined) | inactive

Structure (SMILES) | Potency
CC(CC(C(N)=O)(c1ccccc1)c1ccccc1)N(C)C (centres undefined) | inactive
NCC1(CC(=O)O)CCCCC1 | inactive
C[N+]1(C)[C@@H]2CC[C@H]1CC(OC(=O)C(CO)c1ccccc1)C2 (some centres undefined) | inactive
CCOc1cc(OP(=S)(OC)OC)nc(CC)n1 | inactive
Cc1cccc(Cc2cnc[nH]2)c1C | inactive
N[C@@H]1C[C@H]1c1ccccc1 | inactive
CCOP(=O)(OCC)O/C(=C/Cl)c1ccc(Cl)cc1Cl | inactive
CC1(C)[C@H](C=C(Cl)Cl)[C@@H]1C(=O)O[C@@H](C#N)c1cccc(Oc2ccccc2)c1 | inactive
CC1N=C(N)OC1c1ccccc1 (centres undefined) | inactive
CSCCCN=C=S | inactive
CCCCC(CC)COC(=O)OOC(C)(C)C (centres undefined) | inactive
CCN(CC)c1c([N+](=O)[O-])cc(C(F)(F)F)c(N)c1[N+](=O)[O-] | inactive
S=C=Nc1cccc2ccccc12 | inactive
C#CC1(O)CCCCC1 | inactive
CC(C)[C@H](C(=O)O[C@H](C#N)c1cccc(Oc2ccccc2)c1)c1ccc(Cl)cc1 | inactive
ClC(Cl)C(Cl)Cl | inactive
Clc1ccc(C2(Cn3cncn3)CC(Br)CO2)c(Cl)c1 (centres undefined) | inactive
CCOP(=O)(OCC)Oc1cc(C)nc(C(C)C)n1 | inactive
Oc1ccc2c3c1O[C@H]1[C@@H](O)C=C[C@H]4[C@@H](C2)NCC[C@@]341 | inactive
